About 21,000 targets were measured; listed, in parts, are those with the largest changes and a random draw of the rest.
Compound: Cc1cc(ccc1-c1ccccc1)C(=O)N1CCCN(CC1)C(=O)CCl [compound 10]
Experiment: probe-labelled cysteine peptide fold change vs DMSO (competition) (log2 fold change); higher = less target engagement (more negative = stronger competition)
Settings: THP-1, incubation time: 4 h
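Also: competitive profiling in live THP-1 cells: cysteine peptides tagged with an iodoacetamide desthiobiotin (IA-DTB) probe, intensity after compound treatment relative to DMSO-treated cells.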

Target	probe-labelled cysteine peptide fold change (10 µM)	probe-labelled cysteine peptide fold change (50 µM)
COG1_Q8WTW3_318_LCSWFK (UniProt Q8WTW3)	-1.03	-2.3
DDX10_Q13206_196_INNINILVCTPGR (UniProt Q13206)	0.0926	0.195
DHRS4L2_Q6PKH6_86_KQQNVDQAVATLQGEGLSVTGTVCHVGK (UniProt Q6PKH6)	0.254	-0.306
CTPS2_Q9NRF8_299_ICSIALVGK (UniProt Q9NRF8)	-0.0254	0.193
CSMD2_Q7Z408-3_2_CDAHLR (UniProt Q7Z408)	0.077	-2.14
CTSH_P09668_272_TGIYSSTSCHK (UniProt P09668)	0.176	-0.114
CTSG_P08311_142_AQEGLRPGTLCTVAGWGR (UniProt P08311)	-0.0347	-0.0423
CSDE1_O75534_657_FQLCVLGQNAQTMAYNITPLR (UniProt O75534)	0.223	0.2
DIAPH2_O60879_775_NEYDDLCEPEQFGVVMSSVK (UniProt O60879)	-0.117	0.261
DESI1_Q6ICB0_108_GEAYNLFEHNCNTFSNEVAQFLTGR (UniProt Q6ICB0)	-0.076	-1.61
DDX59_Q5T1V6_453_LFKPPVLVFVDCK (UniProt Q5T1V6)	-0.33	-1.68
CMIP_Q8IY22_363_NGCQQPCDR (UniProt Q8IY22)	-0.29	-1.18
CTU1_Q7Z7A3_144_SCCTFCGVLR (UniProt Q7Z7A3)	-0.353	-1.17
DDX27_Q96GQ7_259_DICACAATGTGK (UniProt Q96GQ7)	0.0194	-0.0602
DGLUCY_Q7Z3D6_316_GIGHLLCK (UniProt Q7Z3D6)	-0.0414	0.0827
DNAJB1_P25685_179_VSLEEIYSGCTK (UniProt P25685)	-0.0218	0.255
DENND3_A2RUS2_499_LTDTAGCR (UniProt A2RUS2)	-0.198	-0.918
CPNE1_Q99829_4+14_AHCVTLVQLSISCDHLIDK (UniProt Q99829)	-0.148	-0.173

Target	probe-labelled cysteine peptide fold change (10 µM)	probe-labelled cysteine peptide fold change (50 µM)
COPE_O14579_225_CSPTLLLLNGQAACHMAQGR (UniProt O14579)	0.0563	0.158
COMP_P49747_371_GDACDDDIDGDR (UniProt P49747)	-1.61	-0.768
DNAJC7_Q99615_58_AIDMCPK (UniProt Q99615)	0.162	0.0415
DBR1_Q9UK59_347_VPCNFSVTAACYDPSKPQTQMQLIHR (UniProt Q9UK59)	-0.109	-0.299
CMTR1_Q8N1G2_794_DSTFDLPADSIAPFHICYYGR (UniProt Q8N1G2)	0.205	0.653
DDX50_Q9BQ39_242_LSVACFYGGTSYQSQINHIR (UniProt Q9BQ39)	0.333	-0.294
CXXC1_Q9P0U4_564_VPADEVCGCPLVR (UniProt Q9P0U4)	0.111	-0.109
DDX52_Q9Y2R4_342_TGFRDQLASIFLACTSHK (UniProt Q9Y2R4)	0.00973	0.189
CPVL_Q9H3G5_320_CTEPEDQLYYVK (UniProt Q9H3G5)	-0.128	-0.131
DHX8_Q14562_1108_AICSGFFR (UniProt Q14562)	-0.267	0.29
DDX24_Q9GZR7_599_SLVFANSISCIK (UniProt Q9GZR7)	0.147	0.498
DGLUCY_Q7Z3D6_265_APPGCLTPER (UniProt Q7Z3D6)	-0.239	-0.427
DNMT1_P26358_1476+1478_GVCSCVEAGK (UniProt P26358)	-1.56	< -5
CNNM4_Q6P4Q7_220_IVQNCGTEK<|>CNNM2_Q9H8M5_293_IVQNCGTEK (UniProt Q9H8M5+Q6P4Q7)	-0.2	-0.279
CPNE8_Q86YQ8_196_SNEDGSFTICHK (UniProt Q86YQ8)	0.205	0.413
DECR1_Q16698_86_GMTTLLSSLGAQCVIASR (UniProt Q16698)	0.251	0.213
CTSZ_Q9UBR2_179_ECHAIR (UniProt Q9UBR2)	0.892	2.23
CUL3_Q13618_462+464_LKTECGCQFTSK (UniProt Q13618)	-0.0794	-1.31
